The nature of test [1]: antimalarial activity against Dd2 strain (AID 2302;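 active = growth inhibition above 50% at the single 2 µM test dose, taken to imply half-maximal potency below 2 µM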;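 also: 0% = DMSO untreated growth and 100% = chloroquine plus artemisinin killed control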). Particulars: P. falciparum Dd2 in RBCs, LDH growth readout, 72 h; at 2 µM; active compounds read high.
Test [2] is described as follows: HepG2 cytotoxicity, primary screen, cytotoxicity control for P. falciparum antimalarial project, cell-based, ATP luminescence (AID 2303;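 active = inhibition above 50%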;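 also: 0% = DMSO wells and 100% = digitonin-killed cells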). Particulars: HepG2 viability, 24-48 h, at 10 µM, active compounds read high.
Test [3] deals with L-lactate dehydrogenase (Plasmodium falciparum (isolate CDC / Honduras)) (UniProt Q27743). Description: PfLDH activity inhibition – cell lysate, 3D7 strain, counter-screen for P. falciparum growth inhibition project (AID 2304).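 Also: 0% = vehicle and 100% = reference inhibitor.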 Particulars: P. falciparum 3D7 crude extract, LDH APAD/NBT absorbance; at 2 µM; active compounds read high.
Test [4] is described as follows: inhibition of 3D7 malaria parasite growth – strain 3D7 (AID 2306).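 Also: 0% = DMSO wells and 100% = chloroquine plus artemisinin control wells.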 As to conditions: P. falciparum 3D7 erythrocytic growth, LDH absorbance, 72 h; at 2 µM; active compounds read high.
For test [5], the target named is Calcium-dependent protein kinase 1 (Plasmodium falciparum (isolate 3D7)) (UniProt P62344). Description: PfCDPK1 kinase inhibitors, biochemical, TCAMS library (AID 1159585; cut-off not given, nearly all actives have IC50 up to about 0.98 µM;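 also: inhibitors leave more ATP so luminescence rises with inhibition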). Particulars: recombinant PfCDPK1, Kinase-Glo ATP depletion luminescence.
The target in test [6] is Plasmodium falciparum protein kinase 6 (PK6, PF3D7_1337100) (UniProt Q8IDW1). Description: PfPK6 kinase inhibitors, biochemical, TCAMS library (AID 1159586). As to conditions: recombinant PfPK6, Kinase-Glo ATP depletion luminescence. (Kinase-Glo measures the ATP left after a reaction by luminescence.)
Test [7] addresses Protein kinase 7 (PK7), Plasmodium falciparum 3D7 (PF3D7_0213400) (UniProt Q7YTF7). Description: inhibition of Plasmodium PK7 catalytic activity – biochemical, TCAMS antimalarial set, Kinase-Glo luminescence (AID 1159587). As to conditions: recombinant PfPK7, Kinase-Glo ATP depletion luminescence.
Test [8] has as its target Calcium-dependent protein kinase 4 (Plasmodium falciparum (isolate 3D7)) (UniProt Q8IBS5). Nature of the test: PfCDPK4 kinase inhibitors, biochemical, TCAMS library (AID 1159588; cut-off not given, nearly all actives have IC50 up to about 0.91 µM). As to conditions: recombinant PfCDPK4, Kinase-Glo ATP depletion luminescence.

Experimental findings from PubChem BioAssay are described below.

Structures are written as SMILES. A number with no mark means an inactive call. For some assays here: Potency and affinity values are given separately. Calls of active or inactive are those of the source. Unless noted, no rule for the calls is given here.

Sequence of Calcium-dependent protein kinase 4 (Plasmodium falciparum (isolate 3D7)) (Q8IBS5 whole entry, looked up): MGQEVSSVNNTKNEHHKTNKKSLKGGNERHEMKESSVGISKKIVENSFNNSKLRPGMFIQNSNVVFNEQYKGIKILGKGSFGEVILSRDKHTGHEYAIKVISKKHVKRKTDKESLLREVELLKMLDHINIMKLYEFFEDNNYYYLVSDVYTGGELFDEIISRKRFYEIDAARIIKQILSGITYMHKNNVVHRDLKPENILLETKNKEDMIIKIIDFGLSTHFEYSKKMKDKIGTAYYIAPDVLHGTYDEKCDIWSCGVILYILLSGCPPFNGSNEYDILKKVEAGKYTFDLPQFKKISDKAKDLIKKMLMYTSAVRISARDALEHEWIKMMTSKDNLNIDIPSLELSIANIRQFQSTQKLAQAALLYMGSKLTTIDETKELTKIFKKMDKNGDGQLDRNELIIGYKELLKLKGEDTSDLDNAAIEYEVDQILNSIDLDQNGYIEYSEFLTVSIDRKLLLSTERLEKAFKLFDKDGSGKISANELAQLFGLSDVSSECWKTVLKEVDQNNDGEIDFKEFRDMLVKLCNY
Sequence of L-lactate dehydrogenase (Plasmodium falciparum (isolate CDC / Honduras)) (Q27743 whole entry, looked up): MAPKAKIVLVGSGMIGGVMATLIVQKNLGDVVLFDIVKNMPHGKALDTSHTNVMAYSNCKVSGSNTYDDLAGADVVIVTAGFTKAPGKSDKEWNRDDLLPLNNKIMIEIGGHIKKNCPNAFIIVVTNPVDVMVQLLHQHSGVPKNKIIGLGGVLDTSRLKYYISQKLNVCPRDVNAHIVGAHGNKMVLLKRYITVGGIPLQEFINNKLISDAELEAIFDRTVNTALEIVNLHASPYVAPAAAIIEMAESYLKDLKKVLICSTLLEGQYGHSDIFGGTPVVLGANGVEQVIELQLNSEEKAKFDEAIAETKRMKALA
Sequence of Plasmodium falciparum protein kinase 6 (PK6, PF3D7_1337100) (Q8IDW1 1-305): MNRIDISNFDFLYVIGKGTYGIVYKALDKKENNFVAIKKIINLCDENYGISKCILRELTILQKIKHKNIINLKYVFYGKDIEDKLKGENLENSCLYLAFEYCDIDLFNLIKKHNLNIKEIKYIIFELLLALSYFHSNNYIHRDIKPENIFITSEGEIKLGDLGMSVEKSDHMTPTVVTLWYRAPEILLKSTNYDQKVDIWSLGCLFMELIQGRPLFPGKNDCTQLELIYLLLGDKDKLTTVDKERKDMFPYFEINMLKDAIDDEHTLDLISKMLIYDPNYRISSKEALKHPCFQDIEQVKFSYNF
Sequence of Protein kinase 7 (PK7), Plasmodium falciparum 3D7 (PF3D7_0213400) (Q7YTF7 1-343): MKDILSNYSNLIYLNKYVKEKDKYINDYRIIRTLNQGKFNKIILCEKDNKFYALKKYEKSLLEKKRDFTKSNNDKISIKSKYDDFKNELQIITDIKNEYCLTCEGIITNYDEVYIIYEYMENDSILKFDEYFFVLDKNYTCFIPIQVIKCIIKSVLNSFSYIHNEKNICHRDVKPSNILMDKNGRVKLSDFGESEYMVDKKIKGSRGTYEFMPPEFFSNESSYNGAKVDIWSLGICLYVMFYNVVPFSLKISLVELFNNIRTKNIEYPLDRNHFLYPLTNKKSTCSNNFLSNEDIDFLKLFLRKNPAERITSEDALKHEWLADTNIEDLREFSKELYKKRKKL
Sequence of Calcium-dependent protein kinase 1 (Plasmodium falciparum (isolate 3D7)) (P62344 whole entry, looked up): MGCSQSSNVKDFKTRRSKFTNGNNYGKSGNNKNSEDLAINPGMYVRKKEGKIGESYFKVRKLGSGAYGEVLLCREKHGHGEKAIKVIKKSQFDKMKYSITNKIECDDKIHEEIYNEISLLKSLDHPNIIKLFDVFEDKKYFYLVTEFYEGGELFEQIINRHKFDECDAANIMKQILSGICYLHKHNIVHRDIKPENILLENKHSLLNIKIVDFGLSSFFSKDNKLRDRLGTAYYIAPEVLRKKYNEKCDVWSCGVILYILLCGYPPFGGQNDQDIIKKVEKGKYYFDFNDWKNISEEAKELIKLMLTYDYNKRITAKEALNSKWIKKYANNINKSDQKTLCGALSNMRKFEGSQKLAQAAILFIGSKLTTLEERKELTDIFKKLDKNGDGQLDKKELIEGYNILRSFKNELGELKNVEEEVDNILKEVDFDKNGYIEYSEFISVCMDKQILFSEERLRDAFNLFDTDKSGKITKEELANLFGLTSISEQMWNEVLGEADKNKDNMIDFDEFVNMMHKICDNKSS

Usually inhibition stands for the change of the read-out against control, counted positive when it falls. Regarding `CN1c2ccc([N+](=O)[O-])cc2C(C)(C)C12C=Cc1cc(Br)cc([N+](=O)[O-])c1O2` (configuration not stated), the growth inhibition in test [1] was 99% (active); in test [4] it was 101% (active). Moreover, the inhibition in test [2] is -8%; in test [3], 1%. The result in test [5], in test [6], in test [7] and in test [8] was inactive.
Turning to `C=Cc1ccc(-c2c(C)[nH]c(C)c(Br)c2=O)cc1`, the growth inhibition in test [1] was 96% (active); in test [4], 98% (active). Further, the inhibition in test [2] was -2%; in test [3] it was -3%. For the same compound, the result in test [5], in test [6], in test [7] and in test [8] was inactive.
On to `CN1CCN(CC2(Nc3nccc(NCCc4cn(C)c5ccccc45)n3)CCCCC2)CC1`, for which the values for the growth inhibition in test [1] and in test [4] were 41% and 91% (active), respectively. Further, the inhibition in test [2] is 67% (active); in test [3], 2%. Also, the outcome in test [5], in test [6], in test [7] and in test [8] was inactive.
For the compound `O=C(/C=C/c1ccc(Cl)c(Cl)c1)NCCCCCN1CCCN(C(=O)Nc2ccc(F)c(F)c2)CC1`, the figures for the growth inhibition in test [1] and in test [4] were -1% and 102% (active), respectively. Besides, the results for the inhibition in test [2] and in test [3] were 26% and -2%, respectively. Moreover, the result in test [5], in test [6], in test [7] and in test [8] was inactive.
Regarding `CN1CCN(CCCN(Cc2cccc(-c3ccc(CNC4CCCC4)cc3)c2)C(=O)CCC2CCCC2)CC1`, the growth inhibition was 84% (active) in test [1] and 97% (active) in test [4]. Also, the inhibition in test [2] is 16%; in test [3], -1%. The result in test [5], in test [6], in test [7] and in test [8] was inactive.
As to `CCn1cc(CN2CCCC(C(=O)Nc3ccc(-c4nc5ccccc5[nH]4)cc3)C2)cn1` (configuration not stated), the results for the growth inhibition in test [1] and in test [4] were 26% and 100% (active), respectively. In addition, the inhibition is 8% in test [2] and -1% in test [3]. Also, the outcome in test [5], in test [6], in test [7] and in test [8] was inactive.
As to `COc1ccc2nccc([C@@H](O)CN3CCC(NCc4cc5oc(=O)n(C)c5cc4F)CC3)c2c1`, the growth inhibition in test [1] is 72% (active); in test [4], 99% (active). In addition, the inhibition was -3% in test [2] and -2% in test [3]. Besides, the outcome in test [5], in test [6], in test [7] and in test [8] was inactive.
`Oc1cccc(Nc2nc(NCc3ccccc3)c3ccccc3n2)c1`: the results for the growth inhibition in test [1] and in test [4] were 99% (active) and 95% (active), respectively. The inhibition in test [2] was 21%; in test [3] it was -7%. Moreover, the result in test [5], in test [6], in test [7] and in test [8] was inactive.
For the compound `O=S(=O)(NC1CCN(c2ccnc3cc(Cl)ccc23)C1)c1cccc(F)c1` (configuration not stated), the figures for the growth inhibition in test [1] and in test [4] were 88% (active) and 98% (active), respectively. Further, the inhibition in test [2] is 19%; in test [3], 5%. Also, the outcome in test [5], in test [6], in test [7] and in test [8] was inactive.
Regarding `N#Cc1cccc(C(=O)NC2CCN(CCCCCNC(=O)/C=C/c3ccc(Cl)c(Cl)c3)CC2)c1`, the figures for the growth inhibition in test [1] and in test [4] were -1% and 103% (active), respectively. Further, the inhibition in test [2] was 11%; in test [3], -9%. The outcome in test [5], in test [6], in test [7] and in test [8] was inactive.
For the compound `Cc1noc(C)c1-c1ccc(C(=C2CCCCCC2)c2ccc(O)cc2)cc1`, the figures for the growth inhibition in test [1] and in test [4] were 96% (active) and 100% (active), respectively. Besides, the inhibition in test [2] was -7%; in test [3], 7%. Moreover, the outcome in test [5], in test [6], in test [7] and in test [8] was inactive.
On to `Nc1cccc(CNCc2cccc(-c3ccc(-c4nc5ccc(C(F)(F)F)cc5[nH]4)cc3)c2)c1`, for which the growth inhibition in test [1] was 98% (active); in test [4], 101% (active). The inhibition in test [2] is 6%; in test [3], 1%. In addition, the result in test [5], in test [6], in test [7] and in test [8] was inactive.
Take `CCn1c(Sc2ccc(C#N)c([N+](=O)[O-])c2)nnc1-c1cccc(Cl)c1`: the growth inhibition in test [1] was 88% (active); in test [4], 95% (active). Besides, the values for the inhibition in test [2] and in test [3] were -5% and -2%, respectively. For the same compound, the outcome in test [5], in test [6], in test [7] and in test [8] was inactive.
Consider `CCCCCCCCc1c(C)[nH]c(C)c(Cl)c1=O`, for which the figures for the growth inhibition in test [1] and in test [4] were 95% (active) and 96% (active), respectively. Moreover, the results for the inhibition in test [2] and in test [3] were -4% and -3%, respectively. Also, the outcome in test [5], in test [6], in test [7] and in test [8] was inactive.
Take `N#Cc1ccc(-c2ccc(C(=O)NCCCCN3CCC(c4ccc5c(c4OCc4ccncc4)CCCC5)CC3)cc2)cc1`: the growth inhibition in test [1] is 57% (active); in test [4], 81% (active). The figures for the inhibition in test [2] and in test [3] were 41% and 1%, respectively. In addition, the result in test [5], in test [6], in test [7] and in test [8] was inactive.
With `COc1cccc(C(O)CNc2ccnc(Nc3ccc(Cl)cc3)n2)c1` (configuration not stated), the growth inhibition was 46% in test [1] and 99% (active) in test [4]. Moreover, the inhibition in test [2] is 31%; in test [3], -7%. Moreover, the outcome in test [5], in test [6], in test [7] and in test [8] was inactive.
As to `C=C(C)C1CC=C(CN2CCCC(n3ccc4cc(NC(=O)c5ccco5)ccc43)CC2)CC1` (configuration not stated), the growth inhibition in test [1] was 95% (active); in test [4], 90% (active). In addition, the inhibition in test [2] was 13%; in test [3], 1%. Further, the outcome in test [5], in test [6], in test [7] and in test [8] was inactive.
As to `CN1CCC(NCc2ccc(-c3cnc(NCc4ccccc4)nc3)cc2)CC1`, the growth inhibition in test [1] is 64% (active); in test [4], 91% (active). In addition, the inhibition is 23% in test [2] and 4% in test [3]. Besides, the outcome in test [5], in test [6], in test [7] and in test [8] was inactive.
Consider `CN(C)c1ccc(-c2ccc(C(=O)NC3CCN(Cc4ccccc4)CC3)s2)cc1`, for which the results for the growth inhibition in test [1] and in test [4] were 10% and 92% (active), respectively. Moreover, the results for the inhibition in test [2] and in test [3] were 20% and -3%, respectively. Also, the outcome in test [5], in test [6], in test [7] and in test [8] was inactive.
